# In article PMC7862700, “An all-to-all approach to the identification of sequence-specific readers for epigenetic DNA modifications on cytosine”:
# Experiments:
# Test in all cases: DAPPL (digital affinity profiling via proximity ligation, sequencing); 10 mM Tris-HCl pH 7.5, 50 mM NaCl, 1 mM DTT, 4% glycerol, room temperature, 30 min; GST-TFs on glutathione beads, 16-mer random dsDNA library, 0.1% formaldehyde crosslink after washing; high values mean tight binding
# FEV = molecular target: T1, FEV (Homo sapiens, UniProt Q99581 1-238); conditions: protein: recombinant; tags: N-terminal GST; dsDNA, one strand shown
# T1 sequence: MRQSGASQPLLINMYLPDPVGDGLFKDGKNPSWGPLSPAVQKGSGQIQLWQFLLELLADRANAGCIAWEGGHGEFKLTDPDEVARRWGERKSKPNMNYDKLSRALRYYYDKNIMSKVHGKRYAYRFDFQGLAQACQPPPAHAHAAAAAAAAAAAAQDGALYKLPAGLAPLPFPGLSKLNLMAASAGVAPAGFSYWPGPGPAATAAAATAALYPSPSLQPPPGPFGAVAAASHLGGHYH
# Summary of the method: (§1)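 Sequencing on an Illumina NextSeq500 followed washing, crosslinking with 0.1% formaldehyde, proximity ligation (BsaI/T4 ligase, 1 h, 37 °C) and PCR amplification of pools that had been incubated for 30 min at room temperature with 200 nmole of a random double-stranded 16-mer DNA library in Tris/NaCl/DTT/glycerol buffer. Each pool held DNA-barcoded human transcription factors, expressed in yeast as GST fusions and captured on glutathione beads, plus a tag-only sample. Binding signal is a hexamer's read frequency for a factor divided by its frequency in the tag-only sample.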
# ETV5 = ETV5 (Homo sapiens, UniProt P41161 1-510); conditions: protein: recombinant; tags: N-terminal GST; dsDNA, one strand shown
# Sequence of ETV5 (P41161 whole entry): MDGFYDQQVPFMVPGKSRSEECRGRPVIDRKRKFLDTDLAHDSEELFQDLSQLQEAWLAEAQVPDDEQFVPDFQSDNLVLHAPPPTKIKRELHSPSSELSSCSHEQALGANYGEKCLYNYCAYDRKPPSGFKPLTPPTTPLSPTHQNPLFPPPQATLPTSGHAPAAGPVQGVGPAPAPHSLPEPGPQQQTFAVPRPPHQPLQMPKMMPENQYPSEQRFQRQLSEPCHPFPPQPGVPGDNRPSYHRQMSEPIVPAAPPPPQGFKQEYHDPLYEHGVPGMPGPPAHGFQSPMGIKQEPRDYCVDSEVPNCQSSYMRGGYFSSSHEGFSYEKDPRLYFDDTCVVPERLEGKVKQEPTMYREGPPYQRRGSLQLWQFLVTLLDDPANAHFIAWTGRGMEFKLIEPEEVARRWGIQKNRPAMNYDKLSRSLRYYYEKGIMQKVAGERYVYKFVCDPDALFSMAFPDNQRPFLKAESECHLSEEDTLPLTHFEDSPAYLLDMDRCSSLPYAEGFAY
# Summary of the method: as §1
# HSF1 = HSF1 (Homo sapiens, UniProt Q00613 1-529); conditions: protein: recombinant; tags: N-terminal GST; chain copies: 3; dsDNA, one strand shown
# Sequence of HSF1 (Q00613 whole entry): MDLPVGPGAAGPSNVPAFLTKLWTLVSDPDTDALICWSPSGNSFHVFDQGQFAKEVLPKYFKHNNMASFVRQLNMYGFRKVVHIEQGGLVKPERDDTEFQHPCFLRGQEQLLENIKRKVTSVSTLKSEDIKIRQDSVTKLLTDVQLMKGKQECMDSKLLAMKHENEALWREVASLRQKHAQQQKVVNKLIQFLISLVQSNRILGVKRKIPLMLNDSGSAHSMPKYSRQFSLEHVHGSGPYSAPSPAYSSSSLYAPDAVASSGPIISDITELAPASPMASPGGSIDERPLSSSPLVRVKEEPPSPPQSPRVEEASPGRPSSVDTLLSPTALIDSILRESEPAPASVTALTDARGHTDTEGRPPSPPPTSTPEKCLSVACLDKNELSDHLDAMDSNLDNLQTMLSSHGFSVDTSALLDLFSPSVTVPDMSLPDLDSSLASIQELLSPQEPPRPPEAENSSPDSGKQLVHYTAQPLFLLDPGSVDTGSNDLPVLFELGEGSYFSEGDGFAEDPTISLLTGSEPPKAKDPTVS
# Summary of the method: as §1
# SPIC = molecular target: T2, SPIC (Homo sapiens, UniProt Q8N5J4 1-248); conditions: protein: recombinant; tags: N-terminal GST; dsDNA, one strand shown
# T2 sequence: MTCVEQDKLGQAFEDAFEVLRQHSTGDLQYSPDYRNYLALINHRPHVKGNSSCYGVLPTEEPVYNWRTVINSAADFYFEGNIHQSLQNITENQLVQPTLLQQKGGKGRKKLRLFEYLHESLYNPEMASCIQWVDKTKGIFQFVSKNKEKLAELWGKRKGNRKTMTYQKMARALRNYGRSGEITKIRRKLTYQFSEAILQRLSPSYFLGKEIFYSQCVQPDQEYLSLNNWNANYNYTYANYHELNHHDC
# Summary of the method: as §1
# ELF4 = ELF4 (Homo sapiens, UniProt Q99607 1-663); conditions: protein: recombinant; tags: N-terminal GST; dsDNA, one strand shown
# Sequence of ELF4 (Q99607 whole entry): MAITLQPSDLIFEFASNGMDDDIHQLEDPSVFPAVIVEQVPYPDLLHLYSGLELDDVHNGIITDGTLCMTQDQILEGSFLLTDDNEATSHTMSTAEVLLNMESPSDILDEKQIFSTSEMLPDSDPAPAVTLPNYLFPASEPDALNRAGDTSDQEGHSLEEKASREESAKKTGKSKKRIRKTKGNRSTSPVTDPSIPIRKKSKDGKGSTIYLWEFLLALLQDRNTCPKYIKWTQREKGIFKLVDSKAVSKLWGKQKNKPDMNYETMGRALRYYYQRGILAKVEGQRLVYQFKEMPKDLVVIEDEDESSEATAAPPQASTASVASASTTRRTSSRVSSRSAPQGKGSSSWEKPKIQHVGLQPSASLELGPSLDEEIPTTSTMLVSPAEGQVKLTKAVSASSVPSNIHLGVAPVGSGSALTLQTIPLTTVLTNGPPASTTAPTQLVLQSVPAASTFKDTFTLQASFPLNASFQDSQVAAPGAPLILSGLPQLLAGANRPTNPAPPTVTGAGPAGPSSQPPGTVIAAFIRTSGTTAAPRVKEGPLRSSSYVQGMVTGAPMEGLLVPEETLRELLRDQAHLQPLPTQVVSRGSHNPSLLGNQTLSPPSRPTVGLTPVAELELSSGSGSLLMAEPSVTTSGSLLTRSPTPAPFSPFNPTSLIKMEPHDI
# Summary of the method: as §1
# ELK4 = molecular target: T3, ELK4 (Homo sapiens, UniProt P28324-2 1-405); conditions: protein: recombinant; tags: N-terminal GST; dsDNA, one strand shown
# T3 sequence: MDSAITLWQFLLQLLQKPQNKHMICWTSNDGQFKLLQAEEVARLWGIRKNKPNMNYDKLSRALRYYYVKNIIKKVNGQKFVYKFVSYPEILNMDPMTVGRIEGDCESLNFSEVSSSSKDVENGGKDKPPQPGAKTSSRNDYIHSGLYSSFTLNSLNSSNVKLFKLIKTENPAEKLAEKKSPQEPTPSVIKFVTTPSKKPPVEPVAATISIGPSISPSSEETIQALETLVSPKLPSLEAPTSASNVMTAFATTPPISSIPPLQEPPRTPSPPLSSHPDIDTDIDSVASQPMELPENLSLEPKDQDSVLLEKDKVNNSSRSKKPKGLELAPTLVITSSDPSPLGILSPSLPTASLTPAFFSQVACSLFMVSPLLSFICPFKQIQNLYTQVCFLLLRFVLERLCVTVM
# Summary of the method: as §1
# ETV2 = molecular target: T4, ETV2 (Homo sapiens, UniProt O00321 1-342); conditions: protein: recombinant; tags: N-terminal GST; dsDNA, one strand shown
# T4 sequence: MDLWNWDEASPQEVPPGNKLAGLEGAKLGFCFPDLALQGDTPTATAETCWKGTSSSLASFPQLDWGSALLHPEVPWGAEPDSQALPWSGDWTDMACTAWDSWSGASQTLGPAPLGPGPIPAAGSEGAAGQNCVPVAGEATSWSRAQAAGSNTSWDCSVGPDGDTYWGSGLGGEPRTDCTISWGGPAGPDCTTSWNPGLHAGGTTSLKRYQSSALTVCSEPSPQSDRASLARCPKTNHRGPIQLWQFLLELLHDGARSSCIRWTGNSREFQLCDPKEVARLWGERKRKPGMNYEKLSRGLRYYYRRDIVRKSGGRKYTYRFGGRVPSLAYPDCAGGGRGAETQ
# Summary of the method: as §1
# ELF3 = molecular target: T5, ELF3 (Homo sapiens, UniProt P78545 1-371); conditions: protein: recombinant; tags: N-terminal GST; dsDNA, one strand shown
# T5 sequence: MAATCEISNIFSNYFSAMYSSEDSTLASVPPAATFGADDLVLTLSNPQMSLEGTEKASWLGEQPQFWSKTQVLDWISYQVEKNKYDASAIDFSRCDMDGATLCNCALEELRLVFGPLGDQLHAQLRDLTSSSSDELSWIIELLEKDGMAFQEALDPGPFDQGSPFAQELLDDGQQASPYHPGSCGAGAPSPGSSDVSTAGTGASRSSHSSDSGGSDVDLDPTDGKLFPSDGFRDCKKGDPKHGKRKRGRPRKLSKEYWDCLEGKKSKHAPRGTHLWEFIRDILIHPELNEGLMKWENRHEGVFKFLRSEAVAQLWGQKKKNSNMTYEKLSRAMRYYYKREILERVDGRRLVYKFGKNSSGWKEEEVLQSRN
# Summary of the method: as §1
# CRX = CRX (Homo sapiens, UniProt O43186 1-299); conditions: protein: recombinant; tags: N-terminal GST; dsDNA, one strand shown
# Sequence of CRX (O43186 whole entry): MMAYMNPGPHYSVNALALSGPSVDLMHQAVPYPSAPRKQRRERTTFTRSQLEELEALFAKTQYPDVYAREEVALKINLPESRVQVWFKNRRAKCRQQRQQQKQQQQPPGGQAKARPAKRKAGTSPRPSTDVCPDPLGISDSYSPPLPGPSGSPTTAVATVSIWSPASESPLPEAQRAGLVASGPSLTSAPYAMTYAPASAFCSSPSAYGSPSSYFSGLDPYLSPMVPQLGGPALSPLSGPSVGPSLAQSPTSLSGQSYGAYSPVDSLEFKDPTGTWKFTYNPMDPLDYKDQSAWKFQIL
# Summary of the method: as §1
# ETV1 = ETV1 (Homo sapiens, UniProt P50549 1-477); conditions: protein: recombinant; tags: N-terminal GST; dsDNA, one strand shown
# Sequence of ETV1 (P50549 whole entry): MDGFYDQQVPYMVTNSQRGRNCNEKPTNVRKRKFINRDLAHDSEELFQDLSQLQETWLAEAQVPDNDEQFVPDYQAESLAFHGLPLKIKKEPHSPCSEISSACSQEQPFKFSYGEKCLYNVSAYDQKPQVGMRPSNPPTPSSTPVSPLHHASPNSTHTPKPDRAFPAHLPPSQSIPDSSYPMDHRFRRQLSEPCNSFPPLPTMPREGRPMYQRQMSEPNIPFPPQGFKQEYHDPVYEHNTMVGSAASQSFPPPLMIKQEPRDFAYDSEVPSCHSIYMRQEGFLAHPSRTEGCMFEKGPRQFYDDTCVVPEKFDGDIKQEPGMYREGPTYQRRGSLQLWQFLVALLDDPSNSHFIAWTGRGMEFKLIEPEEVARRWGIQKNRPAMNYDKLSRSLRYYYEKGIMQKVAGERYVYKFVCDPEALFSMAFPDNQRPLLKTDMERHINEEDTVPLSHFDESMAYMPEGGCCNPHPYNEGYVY
# Summary of the method: as §1
# ERF = molecular target: T6, ERF (Homo sapiens, UniProt P50548 1-548); conditions: protein: recombinant; tags: N-terminal GST; dsDNA, one strand shown
# T6 sequence: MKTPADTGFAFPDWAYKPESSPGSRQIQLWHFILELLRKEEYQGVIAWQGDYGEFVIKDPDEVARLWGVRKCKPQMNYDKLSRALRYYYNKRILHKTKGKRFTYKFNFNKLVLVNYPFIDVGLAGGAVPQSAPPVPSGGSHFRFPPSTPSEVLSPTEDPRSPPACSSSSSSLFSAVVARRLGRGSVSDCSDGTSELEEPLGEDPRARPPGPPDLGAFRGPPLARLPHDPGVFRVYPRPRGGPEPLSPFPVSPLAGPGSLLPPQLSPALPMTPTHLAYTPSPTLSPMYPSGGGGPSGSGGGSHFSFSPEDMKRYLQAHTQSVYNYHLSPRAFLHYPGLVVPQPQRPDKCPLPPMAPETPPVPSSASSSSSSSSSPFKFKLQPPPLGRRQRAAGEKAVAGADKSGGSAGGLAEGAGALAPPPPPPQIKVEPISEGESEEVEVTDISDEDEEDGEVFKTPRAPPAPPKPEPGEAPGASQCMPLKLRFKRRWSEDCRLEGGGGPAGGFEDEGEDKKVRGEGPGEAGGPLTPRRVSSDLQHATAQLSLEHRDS
# Summary of the method: as §1
# ETV3L = molecular target: T7, ETV3L (Homo sapiens, UniProt Q6ZN32 1-361); conditions: protein: recombinant; tags: N-terminal GST; dsDNA, one strand shown
# T7 sequence: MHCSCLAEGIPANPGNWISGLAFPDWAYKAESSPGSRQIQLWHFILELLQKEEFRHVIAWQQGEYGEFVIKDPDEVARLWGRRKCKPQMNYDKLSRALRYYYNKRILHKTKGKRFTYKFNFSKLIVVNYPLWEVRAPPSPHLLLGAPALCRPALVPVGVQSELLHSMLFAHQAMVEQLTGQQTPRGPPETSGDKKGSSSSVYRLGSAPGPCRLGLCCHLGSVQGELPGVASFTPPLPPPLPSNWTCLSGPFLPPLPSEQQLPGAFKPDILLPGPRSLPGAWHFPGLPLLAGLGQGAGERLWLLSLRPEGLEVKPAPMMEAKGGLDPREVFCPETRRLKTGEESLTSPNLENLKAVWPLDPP
# Summary of the method: as §1
# ETS2 = molecular target: T8, ETS2 (Homo sapiens, UniProt P15036 1-469); conditions: protein: recombinant; tags: N-terminal GST; dsDNA, one strand shown
# T8 sequence: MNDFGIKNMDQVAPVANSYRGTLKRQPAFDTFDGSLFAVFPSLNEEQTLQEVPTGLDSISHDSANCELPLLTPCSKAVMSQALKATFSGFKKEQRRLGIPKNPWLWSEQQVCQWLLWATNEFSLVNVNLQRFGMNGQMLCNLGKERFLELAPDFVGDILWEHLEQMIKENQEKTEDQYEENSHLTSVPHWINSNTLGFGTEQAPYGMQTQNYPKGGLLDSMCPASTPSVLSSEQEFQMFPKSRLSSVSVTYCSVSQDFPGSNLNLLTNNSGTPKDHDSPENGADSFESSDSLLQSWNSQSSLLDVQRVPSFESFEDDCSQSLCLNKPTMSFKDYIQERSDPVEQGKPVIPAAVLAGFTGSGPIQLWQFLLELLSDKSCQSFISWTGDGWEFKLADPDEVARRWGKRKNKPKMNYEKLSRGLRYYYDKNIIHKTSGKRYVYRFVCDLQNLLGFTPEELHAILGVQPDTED
# Summary of the method: as §1
# SPDEF = molecular target: T9, SPDEF (Homo sapiens, UniProt O95238 1-335); conditions: protein: recombinant; tags: N-terminal GST; dsDNA, one strand shown
# T9 sequence: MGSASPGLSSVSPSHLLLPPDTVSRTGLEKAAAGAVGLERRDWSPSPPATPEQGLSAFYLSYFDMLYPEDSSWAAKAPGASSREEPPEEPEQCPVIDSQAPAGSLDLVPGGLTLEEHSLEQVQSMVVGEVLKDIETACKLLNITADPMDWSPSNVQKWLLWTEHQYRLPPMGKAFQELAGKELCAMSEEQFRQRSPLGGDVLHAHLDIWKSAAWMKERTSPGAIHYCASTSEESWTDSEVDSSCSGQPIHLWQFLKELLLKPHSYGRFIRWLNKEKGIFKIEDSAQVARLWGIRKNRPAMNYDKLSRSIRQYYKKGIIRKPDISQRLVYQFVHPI
# Summary of the method: as §1
# ETV7 = molecular target: T10, ETV7 (Homo sapiens, UniProt Q9Y603 1-341); conditions: protein: recombinant; tags: N-terminal GST; dsDNA, one strand shown
# T10 sequence: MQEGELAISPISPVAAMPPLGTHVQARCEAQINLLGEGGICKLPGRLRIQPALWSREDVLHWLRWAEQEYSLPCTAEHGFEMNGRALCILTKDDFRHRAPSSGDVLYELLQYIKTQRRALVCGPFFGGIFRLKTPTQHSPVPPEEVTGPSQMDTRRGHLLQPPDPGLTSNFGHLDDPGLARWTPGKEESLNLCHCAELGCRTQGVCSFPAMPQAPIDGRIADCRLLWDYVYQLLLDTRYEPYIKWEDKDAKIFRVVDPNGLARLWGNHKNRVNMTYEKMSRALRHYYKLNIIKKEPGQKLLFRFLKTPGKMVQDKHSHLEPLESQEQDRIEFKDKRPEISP
# Summary of the method: as §1
# ELF5 = molecular target: T11, ELF5 (Homo sapiens, UniProt Q9UKW6-2 1-255); conditions: protein: recombinant; tags: N-terminal GST; dsDNA, one strand shown
# T11 sequence: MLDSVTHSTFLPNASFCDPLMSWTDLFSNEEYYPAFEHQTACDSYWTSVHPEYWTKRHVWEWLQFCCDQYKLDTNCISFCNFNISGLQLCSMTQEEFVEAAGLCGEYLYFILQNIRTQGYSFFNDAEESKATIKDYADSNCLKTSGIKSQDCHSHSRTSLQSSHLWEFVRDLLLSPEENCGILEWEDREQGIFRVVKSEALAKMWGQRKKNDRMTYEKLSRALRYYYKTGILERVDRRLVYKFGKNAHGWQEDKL
# Summary of the method: as §1
# ETV3 = molecular target: T12, ETV3 (Homo sapiens, UniProt P41162-2 1-143); conditions: protein: recombinant; tags: N-terminal GST; dsDNA, one strand shown
# T12 sequence: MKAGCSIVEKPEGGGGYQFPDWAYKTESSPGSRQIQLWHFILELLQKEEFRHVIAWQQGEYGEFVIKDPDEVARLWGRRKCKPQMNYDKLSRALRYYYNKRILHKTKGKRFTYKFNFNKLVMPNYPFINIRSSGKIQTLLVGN
# Summary of the method: as §1
# ETV6 = ETV6 (Homo sapiens, UniProt P41212 1-452); conditions: protein: recombinant; tags: N-terminal GST; dsDNA, one strand shown
# Sequence of ETV6 (P41212 whole entry): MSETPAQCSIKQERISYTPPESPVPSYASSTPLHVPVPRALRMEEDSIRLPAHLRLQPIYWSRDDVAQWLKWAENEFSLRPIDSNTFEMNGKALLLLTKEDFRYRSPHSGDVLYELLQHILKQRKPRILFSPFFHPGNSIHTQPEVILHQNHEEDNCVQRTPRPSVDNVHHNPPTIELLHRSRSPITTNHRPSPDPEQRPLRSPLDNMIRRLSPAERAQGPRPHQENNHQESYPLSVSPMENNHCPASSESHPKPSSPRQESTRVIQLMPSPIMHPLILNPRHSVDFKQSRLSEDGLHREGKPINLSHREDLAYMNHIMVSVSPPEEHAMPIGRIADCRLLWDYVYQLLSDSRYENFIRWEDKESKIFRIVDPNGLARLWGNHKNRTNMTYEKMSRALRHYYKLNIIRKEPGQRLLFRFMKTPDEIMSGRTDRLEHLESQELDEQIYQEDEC
# Summary of the method: as §1
sequence,measurement,setting,value
TACCTA,binding signal,FEV,"1.2 fold enrichment (6-mer frequency, TF over GST control)"
same,binding signal,ETV5,"1.31 fold enrichment (6-mer frequency, TF over GST control)"
same,binding signal,HSF1,"1.28 fold enrichment (6-mer frequency, TF over GST control)"
same,binding signal,SPIC,"1.19 fold enrichment (6-mer frequency, TF over GST control)"
same,binding signal,ELF4,"1.3 fold enrichment (6-mer frequency, TF over GST control)"
same,binding signal,ELK4,"1.35 fold enrichment (6-mer frequency, TF over GST control)"
same,binding signal,ETV2,"1.21 fold enrichment (6-mer frequency, TF over GST control)"
same,binding signal,ELF3,"1.3 fold enrichment (6-mer frequency, TF over GST control)"
same,binding signal,CRX,"1.55 fold enrichment (6-mer frequency, TF over GST control)"
same,binding signal,ETV1,"1.34 fold enrichment (6-mer frequency, TF over GST control)"
same,binding signal,ERF,"1.25 fold enrichment (6-mer frequency, TF over GST control)"
same,binding signal,ETV3L,"1.28 fold enrichment (6-mer frequency, TF over GST control)"
same,binding signal,ETS2,"1.31 fold enrichment (6-mer frequency, TF over GST control)"
same,binding signal,SPDEF,"1.19 fold enrichment (6-mer frequency, TF over GST control)"
same,binding signal,ETV7,"1.27 fold enrichment (6-mer frequency, TF over GST control)"
same,binding signal,ELF5,"1.23 fold enrichment (6-mer frequency, TF over GST control)"
same,binding signal,ETV3,"1.2 fold enrichment (6-mer frequency, TF over GST control)"
same,binding signal,ETV6,"1.29 fold enrichment (6-mer frequency, TF over GST control)"
